# Records with an inconclusive call do not appear. The source made the active and inactive calls. The calls were made as follows, unless noted: active = hit-call score of the fitted dose curve at least 0.9, where 1 is the maximum; inactive = score below 0.9.
# Legend:
# [1] = CCTE_Deisenroth_5AR_NBTE_donor: CCTE's 5alpha-reductase NanoBRET Target Engagement Assay […], Deisenroth Lab (AID 2284319); settings: actives raise or lower the signal
# Summary of the method: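 In this secondary endpoint, donor luminescence from SRD5A2-NanoLuc in transfected HEK293T flags artifacts. Test chemical (10 nM - 29.9 uM) is present five hours, tracer the last two; mock-tracer wells run plate-matched; data fitted bidirectionally against DMSO.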
# [2] = CCTE_Deisenroth_5AR_NBTE_acceptor: CCTE's 5alpha-reductase NanoBRET Target Engagement Assay - Autofluorescence Screen, Deisenroth Lab (AID 2284321); settings: actives raise or lower the signal;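 also: compound fluorescence in the acceptor channel under 460 nm excitation flags autofluorescence artifacts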
# Summary of the method: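 Using three independent plate-reader runs, nominal 100 uM chemicals were checked for intrinsic fluorescence (ex 460 nm). DMSO defined the baseline for bidirectional fitting.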
# SRD5A2 (gene 6716) = assay: CCTE_Deisenroth_5AR_NBTE_ratio: CCTE's 5alpha-reductase NanoBRET Target Engagement Assay - Ratio, Deisenroth Lab (AID 2284322); settings: actives raise or lower the signal
# Summary of the method: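 HEK293T cells transiently expressing an SRD5A2-NanoLuc fusion (20 h post-transfection) were exposed to test chemical (10 nM - 29.9 uM, 8 points) for 3 h, then testosterone tracer for a further 2 h. Acceptor/donor BRET ratio was fitted bidirectionally against DMSO baseline.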
# [3] = VALA_MIGHUV2_Bcatenin: VALA Sciences human Umbilical Vein Endothelial Cell Migration (MIGHUV) Assay, Nuclear Translocation of beta-Catenin after Recovery (AID 2284315; active = hit-call score of the fitted dose curve at least 0.9, where 1 is the maximum)
# Summary of the method: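 Nuclear beta-catenin imaged by immunofluorescence with Hoechst counterstain in fixed HUVEC, 24 h after scratch wounding and chemical addition. Six-point concentration-response in triplicate; activity scored as signal increase over 0.1% DMSO vehicle.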
# [4] = VALA_MIGHUV2_WoundArea: VALA Sciences human Umbilical Vein Endothelial Cell Migration (MIGHUV) Assay, Area of Scratch Wound after Recovery (AID 2284316; active = hit-call score of the fitted dose curve at least 0.9, where 1 is the maximum)
# Summary of the method: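 Wound-area endpoint read by fluorescence imaging of Hoechst-stained nuclei after a 24 h recovery period following scratch of HUVEC monolayers (9000 cells/well). Chemicals dosed within 30 min post-scratch, triplicate 6-point series, 0.1% DMSO vehicle; Cytochalasin D positive control.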
# [5] = VALA_TUBHUV_Antagonist_TubuleLength: VALA Sciences human Umbilical Vein Endothelial Tubule Formation (TUBHUV) Antagonism Assay (AID 2284325; active = hit-call score of the fitted dose curve at least 0.9, where 1 is the maximum)
# Summary of the method: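 Tubule length was imaged via CD31 immunofluorescence after a further 3-day compound exposure in 10 ng/ml VEGF, following 3-day pre-culture of HUVEC with HDF at 1:3. Vehicle 0.1% DMSO; suramin (100 uM) inhibition control.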
# IYD (gene 389434) = assay: CCTE_GLTED_hIYD: CCTE's human Iodotyrosine Deiodinase (xIYD) Inhibition Assay, Great Lakes Toxicology and Ecology Division (GLTED) Lab (AID 2284317; active = hit-call score of the fitted dose curve at least 0.9, where 1 is the maximum;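 also: cell-free human IYD enzyme made in baculovirus insect cells; iodide freed from monoiodotyrosine measured by cerium arsenite color change at 420 nm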)
# Summary of the method: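 In the IYD assay, iodide released from MIT by insect-cell-expressed human enzyme was quantified after 3 h via Sandell-Kolthoff rate at 420 nm, with plate-wise normalization to MNT and solvent controls.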
smiles,measurement,setting,value
C/C=C/C=C/C(=O)O,outcome,[1],inactive
same,outcome,[2],inactive
same,outcome,SRD5A2 (gene 6716),inactive
O=C1OC(c2ccc(O)cc2)(c2ccc(O)cc2)c2ccccc21,outcome,[3],inactive
same,outcome,[4],inactive
same,outcome,[1],inactive
same,outcome,[2],inactive
same,AC50,SRD5A2 (gene 6716),50 µM (active)
same,AC50,[5],50 µM (active)
O=Cc1ccccc1C=O,AC50,IYD (gene 389434),60.2 µM (active)
